This is an account of results in ChEMBL document CHEMBL1961873, “Compounds: GSK PKIS; Assays: Nanosyn kinase panel” (2012).

Experiment [1] addresses T1, Serine/threonine-protein kinase TBK1 (Homo sapiens) (UniProt Q9UHD2).
T1 sequence (whole entry): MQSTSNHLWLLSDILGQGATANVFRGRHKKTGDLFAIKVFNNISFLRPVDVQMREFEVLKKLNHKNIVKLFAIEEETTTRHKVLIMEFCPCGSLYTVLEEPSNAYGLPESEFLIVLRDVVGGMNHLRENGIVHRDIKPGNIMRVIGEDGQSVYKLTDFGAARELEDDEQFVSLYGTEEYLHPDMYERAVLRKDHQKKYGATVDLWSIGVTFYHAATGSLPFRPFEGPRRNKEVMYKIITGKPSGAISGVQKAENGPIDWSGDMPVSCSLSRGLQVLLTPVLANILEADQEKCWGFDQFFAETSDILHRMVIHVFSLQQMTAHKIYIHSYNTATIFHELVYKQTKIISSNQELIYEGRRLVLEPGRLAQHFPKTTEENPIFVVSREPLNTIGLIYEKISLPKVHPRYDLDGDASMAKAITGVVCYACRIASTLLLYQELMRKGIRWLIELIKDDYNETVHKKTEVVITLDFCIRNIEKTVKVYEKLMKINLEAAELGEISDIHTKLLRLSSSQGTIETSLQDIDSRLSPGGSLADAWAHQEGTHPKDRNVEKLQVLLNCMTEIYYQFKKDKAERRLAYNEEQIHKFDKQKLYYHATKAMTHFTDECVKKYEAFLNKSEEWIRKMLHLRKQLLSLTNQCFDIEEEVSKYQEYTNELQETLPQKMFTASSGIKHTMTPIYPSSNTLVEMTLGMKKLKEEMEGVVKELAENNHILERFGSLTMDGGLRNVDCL
Particulars: at 1 µM.

Experiment [2] deals with T2, Testis-specific serine/threonine-protein kinase 1 (Homo sapiens) (UniProt Q9BXA7).
T2 sequence (whole entry): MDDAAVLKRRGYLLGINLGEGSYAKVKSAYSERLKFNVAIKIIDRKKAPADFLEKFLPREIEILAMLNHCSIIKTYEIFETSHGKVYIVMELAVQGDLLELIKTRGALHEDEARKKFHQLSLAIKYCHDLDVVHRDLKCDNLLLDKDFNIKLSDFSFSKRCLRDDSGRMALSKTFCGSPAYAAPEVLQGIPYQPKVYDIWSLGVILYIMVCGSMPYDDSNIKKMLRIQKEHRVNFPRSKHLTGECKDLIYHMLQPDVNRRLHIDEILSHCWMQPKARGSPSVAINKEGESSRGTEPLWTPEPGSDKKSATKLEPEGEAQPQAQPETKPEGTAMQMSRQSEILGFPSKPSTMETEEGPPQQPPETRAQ
Conditions: at 0.1 µM.

Experiment [3] has as its target T2, Testis-specific serine/threonine-protein kinase 1 (Homo sapiens). Particulars: at 1 µM.
Experiment [4] concerns the target T3, Testis-specific serine/threonine-protein kinase 2 (Homo sapiens) (UniProt Q96PF2).
T3 sequence (whole entry): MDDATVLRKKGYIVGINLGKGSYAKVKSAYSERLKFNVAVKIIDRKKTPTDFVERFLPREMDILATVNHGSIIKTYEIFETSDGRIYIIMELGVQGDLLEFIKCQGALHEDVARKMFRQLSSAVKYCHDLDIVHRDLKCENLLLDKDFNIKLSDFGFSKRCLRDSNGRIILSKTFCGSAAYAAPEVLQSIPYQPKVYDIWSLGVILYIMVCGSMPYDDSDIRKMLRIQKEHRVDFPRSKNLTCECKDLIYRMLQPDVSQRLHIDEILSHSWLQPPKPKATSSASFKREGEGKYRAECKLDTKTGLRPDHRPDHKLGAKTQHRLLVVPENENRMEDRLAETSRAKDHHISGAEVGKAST
Particulars: at 0.1 µM.

The target of experiment [5] is T3, Testis-specific serine/threonine-protein kinase 2 (Homo sapiens). Conditions: at 1 µM.
Experiment [6] concerns the target Casein kinase I isoform alpha (Homo sapiens) (UniProt P48729). Particulars: at 0.1 µM.
The target is the same in experiment [7]. Particulars: at 1 µM.
In experiment [8] the target is Casein kinase I isoform gamma-1 (Homo sapiens) (UniProt Q9HCP0). Conditions: at 0.1 µM.
The target is the same in experiment [9]. Conditions: at 1 µM.
Experiment [10] addresses Casein kinase I isoform gamma-2 (Homo sapiens) (UniProt P78368). Conditions: at 0.1 µM.
Experiment [11] shares this target. Conditions: at 1 µM.
The target in experiment [12] is Casein kinase I isoform gamma-3 (Homo sapiens) (UniProt Q9Y6M4). Particulars: at 0.1 µM.
Experiment [13] has the same target. Particulars: at 1 µM.
The target of experiment [14] is Cyclin-dependent kinase 1 (Homo sapiens) (UniProt P06493). Conditions: at 0.1 µM.
The target is the same in experiment [15]. Conditions: at 1 µM.
Experiment [16] deals with Cyclin-dependent kinase 2 (Homo sapiens) (UniProt P24941). Particulars: at 0.1 µM.
Experiment [17] shares this target. Particulars: at 1 µM.
The target is the same in experiment [18]. Particulars: at 0.1 µM. This is another data set of the same source.
For experiment [19] the target is unchanged. Particulars: at 1 µM. The source holds these as a separate data set.
The target in experiment [20] is CDK3/Cyclin E (Homo sapiens) (UniProt P24864+Q00526). Conditions: at 0.1 µM.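 Also: reported percentages are mean inhibition values.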
Chain of CDK3/Cyclin E (Homo sapiens) (P24864 whole entry, looked up): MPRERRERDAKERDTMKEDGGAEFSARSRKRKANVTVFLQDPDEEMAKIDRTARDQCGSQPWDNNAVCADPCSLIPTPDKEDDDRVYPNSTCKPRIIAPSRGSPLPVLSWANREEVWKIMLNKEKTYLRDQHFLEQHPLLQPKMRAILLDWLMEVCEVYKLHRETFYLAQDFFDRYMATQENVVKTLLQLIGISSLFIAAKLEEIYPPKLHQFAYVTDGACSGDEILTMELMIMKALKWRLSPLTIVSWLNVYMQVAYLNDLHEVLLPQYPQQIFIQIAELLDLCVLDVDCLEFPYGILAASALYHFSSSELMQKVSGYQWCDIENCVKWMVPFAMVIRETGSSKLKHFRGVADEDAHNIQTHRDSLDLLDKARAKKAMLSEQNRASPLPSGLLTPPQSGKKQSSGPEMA
Chain of CDK3/Cyclin E (Homo sapiens) (Q00526 whole entry, looked up): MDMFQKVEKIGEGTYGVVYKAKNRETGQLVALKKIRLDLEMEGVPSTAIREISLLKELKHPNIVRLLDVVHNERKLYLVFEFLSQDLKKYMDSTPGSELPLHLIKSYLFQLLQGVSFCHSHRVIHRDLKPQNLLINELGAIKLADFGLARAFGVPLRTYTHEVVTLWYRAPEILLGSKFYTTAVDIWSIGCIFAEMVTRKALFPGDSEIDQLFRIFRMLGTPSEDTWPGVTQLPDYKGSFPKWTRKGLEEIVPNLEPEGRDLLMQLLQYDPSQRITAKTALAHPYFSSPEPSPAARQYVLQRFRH

Chain of Cyclin-dependent kinase 1 (Homo sapiens) (P06493 whole entry, looked up): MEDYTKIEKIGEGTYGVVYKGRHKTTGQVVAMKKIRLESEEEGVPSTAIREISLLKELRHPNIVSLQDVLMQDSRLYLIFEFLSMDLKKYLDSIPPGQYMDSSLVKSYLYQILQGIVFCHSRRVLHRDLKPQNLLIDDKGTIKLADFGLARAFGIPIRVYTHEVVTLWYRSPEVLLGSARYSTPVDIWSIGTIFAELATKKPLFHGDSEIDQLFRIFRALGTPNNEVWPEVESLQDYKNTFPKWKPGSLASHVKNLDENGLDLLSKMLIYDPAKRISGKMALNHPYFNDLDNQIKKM
Chain of Casein kinase I isoform gamma-1 (Homo sapiens) (Q9HCP0 whole entry, looked up, canonical isoform): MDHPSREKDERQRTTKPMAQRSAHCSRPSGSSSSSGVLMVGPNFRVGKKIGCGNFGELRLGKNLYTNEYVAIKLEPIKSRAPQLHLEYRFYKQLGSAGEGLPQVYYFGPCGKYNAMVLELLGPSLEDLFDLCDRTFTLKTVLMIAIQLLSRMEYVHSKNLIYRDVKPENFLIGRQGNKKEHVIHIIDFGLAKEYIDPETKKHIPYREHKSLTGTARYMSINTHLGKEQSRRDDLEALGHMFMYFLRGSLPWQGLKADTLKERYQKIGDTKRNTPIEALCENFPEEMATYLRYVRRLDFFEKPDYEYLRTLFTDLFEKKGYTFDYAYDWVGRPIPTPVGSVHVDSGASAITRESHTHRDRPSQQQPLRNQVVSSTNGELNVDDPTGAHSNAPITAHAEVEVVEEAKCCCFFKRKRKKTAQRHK
Chain of Casein kinase I isoform gamma-2 (Homo sapiens) (P78368 whole entry, looked up, canonical isoform): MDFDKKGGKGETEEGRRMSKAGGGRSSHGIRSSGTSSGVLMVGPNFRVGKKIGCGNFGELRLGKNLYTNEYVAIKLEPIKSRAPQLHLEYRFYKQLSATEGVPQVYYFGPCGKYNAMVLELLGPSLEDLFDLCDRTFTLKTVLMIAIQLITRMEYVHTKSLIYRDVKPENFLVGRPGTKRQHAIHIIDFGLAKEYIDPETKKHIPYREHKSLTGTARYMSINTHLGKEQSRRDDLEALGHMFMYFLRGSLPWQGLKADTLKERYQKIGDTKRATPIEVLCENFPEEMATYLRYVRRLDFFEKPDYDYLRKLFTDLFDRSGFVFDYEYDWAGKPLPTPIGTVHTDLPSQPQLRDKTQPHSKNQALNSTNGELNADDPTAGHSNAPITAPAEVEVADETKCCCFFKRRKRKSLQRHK
Chain of Casein kinase I isoform alpha (Homo sapiens) (P48729 2-337 limits assumed): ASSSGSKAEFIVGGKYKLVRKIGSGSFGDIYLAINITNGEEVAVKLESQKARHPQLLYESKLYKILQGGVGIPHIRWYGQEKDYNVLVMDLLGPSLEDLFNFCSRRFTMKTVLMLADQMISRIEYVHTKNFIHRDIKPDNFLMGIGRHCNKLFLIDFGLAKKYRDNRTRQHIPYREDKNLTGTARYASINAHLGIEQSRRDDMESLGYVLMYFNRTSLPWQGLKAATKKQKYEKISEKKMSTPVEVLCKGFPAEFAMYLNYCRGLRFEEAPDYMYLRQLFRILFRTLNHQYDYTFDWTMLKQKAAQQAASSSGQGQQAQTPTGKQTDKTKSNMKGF
Chain of Casein kinase I isoform gamma-3 (Homo sapiens) (Q9Y6M4 whole entry, looked up, canonical isoform): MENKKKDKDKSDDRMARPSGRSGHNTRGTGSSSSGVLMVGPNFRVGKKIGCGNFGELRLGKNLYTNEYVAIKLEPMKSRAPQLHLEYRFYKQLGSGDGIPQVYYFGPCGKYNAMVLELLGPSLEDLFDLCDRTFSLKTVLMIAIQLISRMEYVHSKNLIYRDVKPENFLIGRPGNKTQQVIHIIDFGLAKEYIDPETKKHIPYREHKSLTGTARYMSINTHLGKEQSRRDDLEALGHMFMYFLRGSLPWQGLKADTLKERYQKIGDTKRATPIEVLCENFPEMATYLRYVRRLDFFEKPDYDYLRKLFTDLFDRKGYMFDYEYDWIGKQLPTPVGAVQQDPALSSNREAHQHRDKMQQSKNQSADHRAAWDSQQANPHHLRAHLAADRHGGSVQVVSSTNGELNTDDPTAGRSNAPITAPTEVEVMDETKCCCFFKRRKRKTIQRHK

`NS(=O)(=O)c1cccc(-c2cc3ccncc3cc2OCc2ccccc2)c1`: the inhibition in experiment [1] is 6.61%; in experiment [2], 2.13%; in experiment [3] it was 0.96%; in experiment [4] it was 2.68%; in experiment [5], 0.84%; in experiment [6], 0.06%. The inhibition in experiment [7] was 3.92%; in experiment [8], 4.57%; in experiment [9], 4.83%; in experiment [10] it was 3.06%; in [11] it was 4.41%; in experiment [12] it was 4.33%. Further, the inhibition in experiment [13] amounted to 2.71%; in experiment [14], 2.03%; in [15] it was 2.22%; in experiment [16] it was 1.1%; in experiment [17] it was 3.16%; in experiment [18], 5.88%. The inhibition in experiment [19] came out at 6.78%; in [20] it was 3.65%.

For the compound `COc1cc(Nc2nccc(-c3cnn4ncccc34)n2)cc(OC)c1`, the inhibition in [1] turned out to be 33.2%; in experiment [2], 3.46%; in experiment [3] it was 16.9%; in [4], 0.24%; in experiment [5] it was 0.16%; in experiment [6], 11.9%. In addition, the inhibition in experiment [7] turned out to be 45.4%; in [8], 2.54%; in experiment [9] it was 19.9%; in experiment [10], 3.83%; in [11], 39.3%; in experiment [12], 3.02%. In addition, the inhibition worked out at 34.9% in experiment [13]; 69.1% in [14]; 91.3% in experiment [15]; 54.5% in experiment [16]; 110% in [17]; 63.6% in experiment [18]. Moreover, the inhibition in experiment [19] was 90%; in [20] it was 34.6%.

With `CN1CCN(C(=O)c2ccc(NC(=O)Nc3ccc(N(C)c4ccnc(Nc5ccc(CS(C)(=O)=O)cc5)n4)cc3)cc2)CC1`, the inhibition was 12.6% in [1]; 0.02% in experiment [2]; 1.8% in experiment [3]; 0.71% in experiment [4]; 0.35% in [5]; 0.51% in [6]. The inhibition in experiment [7] is 2.95%; in experiment [8], 1.88%; in experiment [9], 2.79%; in experiment [10] it was 1.94%; in experiment [11], 1.64%; in [12] it was 1.17%. For the same compound, the inhibition was found to be 1.29% in [13]; 2.37% in experiment [14]; 5.28% in experiment [15]; 4.51% in experiment [16]; 10.8% in [17]; 0.96% in experiment [18]. In addition, the inhibition is 5.93% in [19] and -1.55% in experiment [20].

For `NC(=O)c1cccc(Nc2nccc(Nc3cccc(F)c3)n2)c1`, the inhibition is 6.93% in experiment [1]; -0.18% in [2]; 0.75% in experiment [3]; 0.59% in experiment [4]; -0.96% in experiment [5]; -0.75% in experiment [6]. The inhibition in experiment [7] stood at 1.32%; in [8], 0.88%; in experiment [9] it was 1.67%; in [10], 0.97%; in [11], 1.73%; in experiment [12], 0.99%. In addition, the inhibition was 0.09% in experiment [13]; 1.24% in experiment [14]; 3.33% in [15]; 2.07% in [16]; 4.6% in experiment [17]; 0.92% in [18]. Also, the inhibition in experiment [19] came to 5.16%; in experiment [20] it was 0.62%.

For the compound `CN(c1ccc(NC(=O)Nc2ccc(OC(F)(F)F)cc2)cc1)c1ccnc(Nc2cccc(S(N)(=O)=O)c2)n1`, the inhibition is 9.01% in experiment [1]; 1.37% in experiment [2]; 2.44% in experiment [3]; 1.3% in experiment [4]; 1.3% in [5]; 2.69% in experiment [6]. The inhibition is -0.75% in experiment [7]; 2.75% in experiment [8]; 3.06% in experiment [9]; 2.32% in experiment [10]; 2.66% in experiment [11]; 1.74% in experiment [12]. Also, the inhibition in experiment [13] is 2.37%; in experiment [14] it was -0.1%; in experiment [15], 5.09%; in [16], 0.55%; in [17] it was 14.4%; in [18], 1.2%. The results for the inhibition in experiment [19] and in [20] were 7.47% and -0.62%, respectively.

On to `COc1cc2ncn(-c3cc(OCc4ccccc4S(C)(=O)=O)c(C#N)s3)c2cc1OC`, for which the inhibition in [1] came out at 83%; in experiment [2], 22.1%; in experiment [3] it was 69.2%; in experiment [4] it was 0.6%; in [5], 4.54%; in experiment [6], 3.32%. The inhibition in experiment [7] was determined as 3.58%; in [8], 3.26%; in [9], 4.23%; in experiment [10], 2.02%; in experiment [11], 3.78%; in [12] it was 2.68%. The inhibition in experiment [13] turned out to be 2.61%; in experiment [14], 1.59%; in experiment [15], 6.07%; in experiment [16], 2.46%; in [17], 5.28%; in experiment [18], 4.39%. The figures for the inhibition in experiment [19] and in experiment [20] were 5.94% and 0.41%, respectively.

On to `CN(C)C(=O)O[C@@H]1CN[C@@H](C#Cc2cc3ncnc(Nc4ccc(OCc5cccc(F)c5)c(Cl)c4)c3s2)C1`, for which the inhibition in [1] is 2.9%; in [2] it was -0.67%; in experiment [3] it was -0.36%; in [4] it was -0.92%; in experiment [5], -1.41%; in experiment [6] it was 9.15%. In addition, the inhibition was 6.58% in experiment [7]; 2% in [8]; 6.01% in [9]; 1.45% in experiment [10]; 5.93% in experiment [11]; 0.73% in experiment [12]. Further, the inhibition is 5.49% in experiment [13]; 0.38% in [14]; 0.19% in experiment [15]; 0.82% in experiment [16]; 7.43% in experiment [17]; 0.72% in [18]. The inhibition in experiment [19] was 1.06%; in experiment [20], 3.66%.

Broadly, the inhibition is the change of the read-out against control, counted positive when it falls.
